According to PubChem BioAssay AID493045 (Broad Institute, 2011):
Entries with a potency or affinity are not part of this list. Values without a mark were called inactive.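 How the source made its calls: active means viability loss with fitted half-maximal dose at or below ten times the top valid dose; inconclusive means flat loss of 30 to 70 percent, or a poor fit; inactive means flat within 30 percent, weak potency, or rising signal.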

Test: viability loss in BJeLR (HRASV12) cells, primary screen, Ras selective lethality project, cell-based, Alamar Blue, dry powder (AID 493045)
Settings: BJeLR (HRASV12) fibroblasts viability, 48 h; series mostly up to 45 µM; activity change, negative = viability loss: at the top concentration

Structure (SMILES)	activity change, negative = viability loss
COc1ccc(N(C(=O)[C@@H](C)Cl)C(C(=O)NCCc2ccccc2)c2cccs2)cc1Cl (stereo partly specified)	-1.18%
COc1ccc(N(C(=O)CSc2ncccn2)C(C(=O)NCCc2ccccc2)c2cccs2)cc1Cl (stereo unspecified)	13.6% [at 38 µM]
COc1ccc(N(C(=O)CO)C(C(=O)NCCc2ccccc2)c2cccs2)cc1Cl (stereo unspecified)	4.42%
COCC(=O)N(c1ccc(OC)c(Cl)c1)C(C(=O)NCCc1ccccc1)c1cccs1 (stereo unspecified)	1.62%
O=C(c1[nH]ncc1[N+](=O)[O-])N1CCN(C(c2ccccc2)c2ccccc2)CC1	0.972%
CCC(=O)N(c1ccc(OC)c(Cl)c1)C(C(=O)NCCc1ccccc1)c1cccs1 (stereo unspecified)	0.399%
